Measured values as given in the supplement of paper PMC6555819.

Key:
Experiment in all cases: PBM binding z-score (relative to random genomic background probes); higher = stronger binding; sequences stand for … in GC…GCGATTGACAGCGTAGAATGAAGG
[1] = test system: PPARg:RXRa DBDmut IVT, anti-RXR (DBD mutation: RXRa K156A/R161A, NR concentration 270 nM, RXRa partner concentration 90 nM)
How it was run: (§1)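 The probes on custom Agilent 4×180K protein-binding microarrays were double-stranded, with 34-nt variable regions bearing direct-repeat seeds, single-nucleotide variants, half-site ablations and random human genomic background sequences. Incubation lasted 1 h with ligand-free nuclear receptor dimers in PBS pH 7.4, 2% milk, 0.02% Triton X-100, 1 mM DTT, 0.2 mg/mL BSA and 0.4 mg/ml salmon testes DNA. Antibodies against each partner (one per run) detected bound dimers, and fluorescence scans were regression-normalized. Binding z-scores take the random background probes as reference.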

[2] = test system: PPARg:RXRa IVT, anti-PPARg (NR concentration 270 nM, RXRa partner concentration 90 nM)
How it was run: as §1

[3] = test system: PPARg DBDmut:RXRa IVT, anti-PPARg (DBD mutation: PPARg1 K132A/R137A, NR concentration 270 nM, RXRa partner concentration 90 nM)
How it was run: as §1

[4] = test system: PPARg DBDmut IVT, anti-PPARg (DBD mutation: PPARg1 K132A/R137A, NR concentration 270 nM)
How it was run: as §1

[5] = test system: PPARg homodimer (NR concentration 180 nM)
How it was run: as §1

[6] = test system: PXR:RXRa (NR concentration 270 nM, RXRa partner concentration 90 nM)
How it was run: as §1

[7] = test system: PXR homodimer (NR concentration 270 nM)
How it was run: as §1

[8] = test system: RARa:RXR (NR concentration 270 nM, RXRa partner concentration 90 nM)
How it was run: as §1

[9] = test system: RARa homodimer (NR concentration 270 nM)
How it was run: as §1

[10] = test system: RARb:RXRa (NR concentration 270 nM, RXRa partner concentration 90 nM)
How it was run: as §1

[11] = test system: RARb homodimer (NR concentration 270 nM)
How it was run: as §1

[12] = test system: RARg:RXRa (NR concentration 270 nM, RXRa partner concentration 90 nM)
How it was run: as §1

[13] = test system: RARg homodimer (NR concentration 270 nM)
How it was run: as §1

[14] = test system: RXRa DBDmut IVT, anti-RXR (DBD mutation: RXRa K156A/R161A, NR concentration 90 nM)
How it was run: as §1

[15] = test system: RXRa homodimer (NR concentration 180 nM)
How it was run: as §1

[16] = test system: THRa:RXRa (NR concentration 90 nM, RXRa partner concentration 90 nM)
How it was run: as §1

[17] = test system: THRa homodimer (NR concentration 90 nM)
How it was run: as §1

[18] = test system: VDR homodimer (NR concentration 270 nM)
How it was run: as §1

| Sequence | PBM binding z-score [1] | PBM binding z-score [2] | PBM binding z-score [3] | PBM binding z-score [4] | PBM binding z-score [5] | PBM binding z-score [6] | PBM binding z-score [7] | PBM binding z-score [8] | PBM binding z-score [9] | PBM binding z-score [10] | PBM binding z-score [11] | PBM binding z-score [12] | PBM binding z-score [13] | PBM binding z-score [14] | PBM binding z-score [15] | PBM binding z-score [16] | PBM binding z-score [17] | PBM binding z-score [18] |
| --- | --- | --- | --- | --- | --- | --- | --- | --- | --- | --- | --- | --- | --- | --- | --- | --- | --- | --- |
| AGTCAAAGTTCAGTAGGTAACGTAAGATTCAGCT | 2.06 | 4.51 | 0.804 | 1.29 | 1.65 | 2.51 | 1.37 | 1.49 | 0.822 | 4.13 | 3.15 | 3.74 | 4.28 | 3.23 | 2.08 | 0.91 | -0.604 | 2.23 |
| AATACAGGGTGATCGTAGGCCAGAGTACGCACAG | 0.342 | 1.51 | 0.927 | 0.662 | 0.342 | 0.0587 | 0.139 | 0.29 | 0.275 | 0.432 | 0.66 | 0.545 | 0.556 | -0.0921 | 0.57 | 1.73 | 0.135 | 0.376 |
| ACTTACGGGTCAACGGGGTTATAGCACGCGTATA | 3.04 | 4.81 | 1.21 | 1.3 | 2.83 | 5.57 | 2.28 | 5.87 | 0.668 | 4.47 | 3.81 | 5.9 | 5.07 | 2.6 | 6.78 | 4.23 | 1.08 | 3.81 |
| TAGCCTAAGTCATGGGCCAGTATACCACGCGAAC | -0.872 | -0.144 | -0.174 | -0.856 | -0.397 | -0.259 | -0.135 | 0.041 | -0.286 | 0.0943 | 0.0501 | 0.0528 | 0.13 | -0.416 | 0.289 | -0.0695 | -0.257 | -0.135 |
| AGCTCTAGGTAAAAGTTCAGTGAATCCCGAGGAT | 2.59 | 2.87 | -0.0694 | 0.333 | 0.844 | 1.73 | 1.44 | 1.55 | 0.488 | 2.4 | 2.44 | 1.57 | 1.62 | 0.637 | 1.46 | 1.14 | 0.029 | 1.69 |
| CGAACTAGGTCCTTGACAGGACAGTGAATAGTAA | 3.56 | 2.67 | -0.17 | 0.14 | -0.238 | -0.527 | -0.0323 | -0.228 | -0.233 | -0.0437 | -0.115 | 0.0551 | -0.0699 | 0.0443 | -0.00915 | 0.388 | -0.275 | -0.117 |
| CCTAGCAGACCAATCTGGGTCACTCAAGGCTTGA | 4.01 | 4.87 | 0.573 | -0.876 | 0.484 | 0.638 | -0.509 | 1.57 | -0.18 | 0.96 | 1.75 | 0.672 | 0.527 | 0.174 | 0.711 | 2.64 | 0.374 | 0.0917 |
